# Measurements: the supplement of paper PMC8728848
# Shown is part of a subset that was picked to be rich in the strongest signals.
# Assays:
# Assay in all cases: glycan array binding signal (z-score within array); higher = stronger binding
# [1] = test system: Gal(b1-4)GlcNAc(b1-6)GalNAc; conditions: glycan notation: IUPAC condensed, linker removed; mutation: D138V, E140I
# Outline: (§1)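 The binding signal is a Z-score computed within each array. Data were drawn from 3228 arrays in the Consortium for Functional Glycomics database, restricted to those with a known protein sequence. Scores were averaged over arrays of the same protein sequence at different concentrations or buffers, and over linkers, and negative values can be taken as non-binding.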
# Gal3S6S(b1-4)GlcNAc = conditions: glycan notation: IUPAC condensed, linker removed; mutation: D138V, E140I
# Outline: as §1
# [2] = test system: Gal(b1-4)GlcNAc(b1-6)[Gal(b1-3)]GalNAc; conditions: glycan notation: IUPAC condensed, linker removed
# Outline: as §1
# Gal(b1-6)Gal = conditions: glycan notation: IUPAC condensed, linker removed
# Outline: as §1
# Gal3S(b1-3)GalNAc = conditions: glycan notation: IUPAC condensed, linker removed
# Outline: as §1
# [3] = test system: Gal3S(b1-4)[Fuc(a1-3)]Glc6S; conditions: glycan notation: IUPAC condensed, linker removed
# Outline: as §1
# [4] = test system: Gal3S(b1-4)[Fuc(a1-3)]GlcNAc6S; conditions: glycan notation: IUPAC condensed, linker removed
# Outline: as §1
# [5] = test system: Gal3S(b1-4)[Fuc(a1-3)]GlcNAc; conditions: glycan notation: IUPAC condensed, linker removed; mutation: R125K
# Outline: as §1
# Gal(b1-4)GlcNAc = conditions: glycan notation: IUPAC condensed, linker removed
# Outline: as §1
# Gal3S(b1-4)GlcNAc6S = conditions: glycan notation: IUPAC condensed, linker removed
# Outline: as §1
# Gal3S(b1-4)GlcNAc = conditions: glycan notation: IUPAC condensed, linker removed
# Outline: as §1
# [6] = test system: Gal3S(b1-4)[Fuc(a1-3)]Glc; conditions: glycan notation: IUPAC condensed, linker removed
# Outline: as §1
# Gal(b1-4)Glc = conditions: glycan notation: IUPAC condensed, linker removed
# Outline: as §1
# Gal3S(b1-3)GlcNAc = conditions: glycan notation: IUPAC condensed, linker removed
# Outline: as §1
# Gal3S(b1-4)Glc = conditions: glycan notation: IUPAC condensed, linker removed
# Outline: as §1
# [7] = test system: Gal3S(b1-3)[Fuc(a1-4)]GlcNAc; conditions: glycan notation: IUPAC condensed, linker removed
# Outline: as §1
# Gal3S6S(b1-4)GlcNAc6S = conditions: glycan notation: IUPAC condensed, linker removed
# Outline: as §1
# Gal4S6S(b1-4)GlcNAc = conditions: glycan notation: IUPAC condensed, linker removed
# Outline: as §1
# Gal6S(b1-3)GlcNAc = conditions: glycan notation: IUPAC condensed, linker removed
# Outline: as §1
# Gal6S(b1-4)GlcNAc = conditions: glycan notation: IUPAC condensed, linker removed
# Outline: as §1
# Sequence of CHI3L1 (Homo sapiens), P36222 (P36222 whole entry): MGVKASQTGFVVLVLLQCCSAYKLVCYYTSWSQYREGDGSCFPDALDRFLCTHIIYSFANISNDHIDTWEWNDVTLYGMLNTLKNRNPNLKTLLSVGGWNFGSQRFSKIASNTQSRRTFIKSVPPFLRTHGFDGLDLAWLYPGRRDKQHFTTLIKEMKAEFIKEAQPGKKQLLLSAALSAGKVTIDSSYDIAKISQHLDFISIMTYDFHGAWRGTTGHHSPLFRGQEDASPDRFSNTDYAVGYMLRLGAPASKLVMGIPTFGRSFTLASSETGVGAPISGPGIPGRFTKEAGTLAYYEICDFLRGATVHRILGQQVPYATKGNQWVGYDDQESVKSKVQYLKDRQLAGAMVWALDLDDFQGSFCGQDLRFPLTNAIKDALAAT
# Sequence of 6RG (Lolium perenne), B9U140 (B9U140 entry or part of it): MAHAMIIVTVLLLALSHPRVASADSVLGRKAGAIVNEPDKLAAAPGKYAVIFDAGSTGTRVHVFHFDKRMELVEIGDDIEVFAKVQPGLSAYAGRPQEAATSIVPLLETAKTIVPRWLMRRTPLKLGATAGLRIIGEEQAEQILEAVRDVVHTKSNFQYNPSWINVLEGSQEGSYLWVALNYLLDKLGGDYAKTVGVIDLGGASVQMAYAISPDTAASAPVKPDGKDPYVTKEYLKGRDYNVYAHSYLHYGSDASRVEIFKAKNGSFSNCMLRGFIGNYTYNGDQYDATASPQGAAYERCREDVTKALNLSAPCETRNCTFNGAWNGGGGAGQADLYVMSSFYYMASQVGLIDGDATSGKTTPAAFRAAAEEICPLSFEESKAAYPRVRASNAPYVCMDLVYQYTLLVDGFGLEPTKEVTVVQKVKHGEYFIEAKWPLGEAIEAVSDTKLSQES
# Sequence of CHT (Homo sapiens) (chain, as listed by the source): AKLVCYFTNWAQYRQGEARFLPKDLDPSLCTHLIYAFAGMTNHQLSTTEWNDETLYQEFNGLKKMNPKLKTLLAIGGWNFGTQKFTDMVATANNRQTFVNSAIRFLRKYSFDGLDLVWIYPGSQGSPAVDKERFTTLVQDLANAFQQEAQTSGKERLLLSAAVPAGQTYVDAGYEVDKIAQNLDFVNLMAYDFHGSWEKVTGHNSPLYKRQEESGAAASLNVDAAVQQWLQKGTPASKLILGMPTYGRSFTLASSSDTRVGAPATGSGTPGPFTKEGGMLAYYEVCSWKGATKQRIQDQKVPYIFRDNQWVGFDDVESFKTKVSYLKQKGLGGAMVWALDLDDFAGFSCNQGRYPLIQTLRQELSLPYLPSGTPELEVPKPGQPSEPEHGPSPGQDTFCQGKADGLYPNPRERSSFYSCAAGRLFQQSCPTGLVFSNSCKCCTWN
# Sequence of PILRa (Mus musculus), Q2YSF3 (Q2YSF3 entry or part of it): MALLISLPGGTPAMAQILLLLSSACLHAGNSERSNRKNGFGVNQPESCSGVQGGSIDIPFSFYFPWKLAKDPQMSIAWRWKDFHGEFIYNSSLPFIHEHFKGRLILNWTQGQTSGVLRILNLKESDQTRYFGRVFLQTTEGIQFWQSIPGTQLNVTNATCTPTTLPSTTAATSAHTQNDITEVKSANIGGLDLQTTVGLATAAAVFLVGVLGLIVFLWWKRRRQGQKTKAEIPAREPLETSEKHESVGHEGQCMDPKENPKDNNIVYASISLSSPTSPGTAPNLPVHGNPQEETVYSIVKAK
# Sequence of Aggrecan (Rattus norvegicus), NP_071526 (chain, as listed by the source): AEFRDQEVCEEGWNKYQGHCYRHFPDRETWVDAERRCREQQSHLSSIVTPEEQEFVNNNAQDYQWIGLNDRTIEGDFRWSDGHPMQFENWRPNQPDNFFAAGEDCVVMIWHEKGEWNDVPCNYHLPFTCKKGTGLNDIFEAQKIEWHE
# Sequence of SRLC (Mus musculus), Q8VIF6 (Q8VIF6 other isoform, or with tags, fused parts or gaps): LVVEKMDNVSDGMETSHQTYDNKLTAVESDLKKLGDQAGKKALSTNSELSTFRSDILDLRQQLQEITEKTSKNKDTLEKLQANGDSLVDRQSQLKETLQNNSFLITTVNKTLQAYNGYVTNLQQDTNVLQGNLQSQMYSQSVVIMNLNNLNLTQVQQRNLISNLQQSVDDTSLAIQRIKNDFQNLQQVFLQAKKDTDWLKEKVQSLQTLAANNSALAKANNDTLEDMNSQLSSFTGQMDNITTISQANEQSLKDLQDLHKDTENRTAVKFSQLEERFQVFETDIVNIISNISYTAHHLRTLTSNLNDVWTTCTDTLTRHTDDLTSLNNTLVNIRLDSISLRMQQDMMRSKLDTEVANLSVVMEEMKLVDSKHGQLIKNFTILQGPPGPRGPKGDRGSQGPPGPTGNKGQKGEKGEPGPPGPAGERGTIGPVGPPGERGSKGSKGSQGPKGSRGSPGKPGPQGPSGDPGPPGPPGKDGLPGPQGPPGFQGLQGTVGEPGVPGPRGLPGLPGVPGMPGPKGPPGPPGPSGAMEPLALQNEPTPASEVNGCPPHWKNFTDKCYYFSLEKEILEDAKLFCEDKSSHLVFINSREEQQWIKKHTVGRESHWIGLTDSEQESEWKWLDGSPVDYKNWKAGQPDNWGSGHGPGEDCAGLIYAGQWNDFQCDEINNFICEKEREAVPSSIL
# Sequence of Neurocan (Homo sapiens), O14594 (O14594 other isoform, or with tags, fused parts or gaps): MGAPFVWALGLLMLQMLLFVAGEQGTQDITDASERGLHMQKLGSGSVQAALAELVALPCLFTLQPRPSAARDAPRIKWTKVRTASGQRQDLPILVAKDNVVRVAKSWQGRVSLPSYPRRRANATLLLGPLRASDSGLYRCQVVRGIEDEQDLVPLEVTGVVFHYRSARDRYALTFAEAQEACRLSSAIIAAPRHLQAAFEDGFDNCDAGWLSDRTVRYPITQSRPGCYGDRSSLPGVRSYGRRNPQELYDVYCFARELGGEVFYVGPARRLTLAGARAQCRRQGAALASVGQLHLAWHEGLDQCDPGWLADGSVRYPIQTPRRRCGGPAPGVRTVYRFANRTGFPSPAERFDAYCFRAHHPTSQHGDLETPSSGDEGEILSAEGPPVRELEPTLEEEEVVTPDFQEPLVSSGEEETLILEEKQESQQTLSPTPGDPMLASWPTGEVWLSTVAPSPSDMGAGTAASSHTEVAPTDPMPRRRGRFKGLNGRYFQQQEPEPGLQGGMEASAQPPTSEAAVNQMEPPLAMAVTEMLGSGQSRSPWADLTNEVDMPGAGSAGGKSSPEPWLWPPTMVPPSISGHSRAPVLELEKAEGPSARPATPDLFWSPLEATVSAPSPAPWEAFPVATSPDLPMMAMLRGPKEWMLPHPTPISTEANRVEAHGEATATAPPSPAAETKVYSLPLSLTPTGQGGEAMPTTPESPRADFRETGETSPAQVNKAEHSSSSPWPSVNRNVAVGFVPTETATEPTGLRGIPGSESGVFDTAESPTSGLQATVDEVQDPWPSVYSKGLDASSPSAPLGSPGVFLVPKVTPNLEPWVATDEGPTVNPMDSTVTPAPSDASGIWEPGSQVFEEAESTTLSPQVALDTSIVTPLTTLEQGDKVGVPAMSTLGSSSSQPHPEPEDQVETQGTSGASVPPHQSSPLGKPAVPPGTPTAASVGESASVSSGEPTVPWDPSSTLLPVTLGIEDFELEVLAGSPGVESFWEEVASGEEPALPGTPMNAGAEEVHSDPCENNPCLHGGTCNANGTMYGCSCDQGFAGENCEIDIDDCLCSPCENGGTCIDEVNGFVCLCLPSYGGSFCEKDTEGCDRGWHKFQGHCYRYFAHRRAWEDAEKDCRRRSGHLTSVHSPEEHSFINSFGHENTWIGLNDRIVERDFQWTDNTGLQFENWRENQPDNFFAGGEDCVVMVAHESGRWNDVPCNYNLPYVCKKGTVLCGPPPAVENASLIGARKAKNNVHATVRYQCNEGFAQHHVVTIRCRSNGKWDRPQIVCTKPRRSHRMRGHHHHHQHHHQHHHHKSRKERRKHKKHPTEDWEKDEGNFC
# Sequence of Regenerating Gene IV (Homo sapiens), Q9BYZ8 (Q9BYZ8 whole entry, looked up): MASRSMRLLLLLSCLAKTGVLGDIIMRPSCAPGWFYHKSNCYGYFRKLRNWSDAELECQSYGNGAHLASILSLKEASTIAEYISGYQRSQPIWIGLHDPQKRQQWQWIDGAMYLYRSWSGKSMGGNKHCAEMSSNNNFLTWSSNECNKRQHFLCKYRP
# Sequence of C3b (Homo sapiens), P01024 (P01024 23-667): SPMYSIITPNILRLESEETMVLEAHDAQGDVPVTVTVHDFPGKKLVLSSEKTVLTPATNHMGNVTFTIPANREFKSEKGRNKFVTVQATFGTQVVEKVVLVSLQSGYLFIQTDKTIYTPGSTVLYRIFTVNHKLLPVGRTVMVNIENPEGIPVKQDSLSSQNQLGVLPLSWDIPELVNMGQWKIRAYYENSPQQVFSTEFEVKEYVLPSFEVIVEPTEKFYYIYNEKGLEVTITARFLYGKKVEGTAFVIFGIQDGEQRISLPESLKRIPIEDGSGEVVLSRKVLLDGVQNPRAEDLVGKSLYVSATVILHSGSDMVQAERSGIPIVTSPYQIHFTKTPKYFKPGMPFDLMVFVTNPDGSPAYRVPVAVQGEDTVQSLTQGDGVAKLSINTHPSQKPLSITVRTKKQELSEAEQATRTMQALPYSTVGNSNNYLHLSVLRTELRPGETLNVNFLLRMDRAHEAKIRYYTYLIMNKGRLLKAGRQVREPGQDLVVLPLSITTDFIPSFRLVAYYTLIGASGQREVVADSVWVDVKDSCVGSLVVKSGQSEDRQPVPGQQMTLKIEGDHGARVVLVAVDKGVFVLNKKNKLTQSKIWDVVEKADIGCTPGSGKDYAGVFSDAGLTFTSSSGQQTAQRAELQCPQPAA
# Sequence of Avaren (Actinomycete K97) (chain, as listed by the source): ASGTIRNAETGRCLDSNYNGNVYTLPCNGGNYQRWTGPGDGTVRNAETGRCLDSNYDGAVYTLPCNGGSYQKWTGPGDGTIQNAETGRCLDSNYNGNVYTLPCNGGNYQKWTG
# Sequence of PILRb (Mus musculus), Q2YSF2 (Q2YSF2 entry or part of it): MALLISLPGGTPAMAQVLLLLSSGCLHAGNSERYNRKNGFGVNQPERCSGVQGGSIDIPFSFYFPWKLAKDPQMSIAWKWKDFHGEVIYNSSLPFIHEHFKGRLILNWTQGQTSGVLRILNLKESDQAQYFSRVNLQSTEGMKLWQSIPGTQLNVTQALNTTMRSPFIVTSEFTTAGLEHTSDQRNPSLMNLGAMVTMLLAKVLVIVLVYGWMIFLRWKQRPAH
substance,measurement,setting,value
CHT (Homo sapiens),glycan array binding signal (z-score),[1],-0.115
same,glycan array binding signal (z-score),Gal3S6S(b1-4)GlcNAc,-0.059
"Siglec-8 (Homo sapiens), Q9NYZ4",glycan array binding signal (z-score),[2],-0.099
same,glycan array binding signal (z-score),Gal(b1-6)Gal,-0.178
same,glycan array binding signal (z-score),Gal(b1-6)Gal; mutation: R125K,-0.117
same,glycan array binding signal (z-score),Gal3S(b1-3)GalNAc,0.076
same,glycan array binding signal (z-score),[3],0.077
same,glycan array binding signal (z-score),[4],-0.171
same,glycan array binding signal (z-score),[5],0.148
"Regenerating Gene IV (Homo sapiens), Q9BYZ8",glycan array binding signal (z-score),[2],0.244
"CHI3L1 (Homo sapiens), P36222",glycan array binding signal (z-score),Gal(b1-4)GlcNAc,-0.122
same,glycan array binding signal (z-score),Gal3S(b1-4)GlcNAc6S,-0.093
same,glycan array binding signal (z-score),Gal3S(b1-4)GlcNAc,0.706
same,glycan array binding signal (z-score),[6],0.014
"Neurocan (Homo sapiens), O14594",glycan array binding signal (z-score),Gal(b1-4)Glc,-0.551
MpAFP RI GFP (Marinomonas primoryensis),glycan array binding signal (z-score),Gal(b1-6)Gal,-0.336
same,glycan array binding signal (z-score),Gal3S(b1-3)GlcNAc,-0.429
same,glycan array binding signal (z-score),Gal3S(b1-4)Glc,0.469
Avaren (Actinomycete K97),glycan array binding signal (z-score),Gal3S(b1-3)GalNAc,-0.121
"C3b (Homo sapiens), P01024",glycan array binding signal (z-score),Gal3S(b1-3)GlcNAc,1.05
"SRLC (Mus musculus), Q8VIF6",glycan array binding signal (z-score),[7],-0.081
same,glycan array binding signal (z-score),Gal3S6S(b1-4)GlcNAc6S,0.13
"6RG (Lolium perenne), B9U140",glycan array binding signal (z-score),Gal3S(b1-4)GlcNAc6S,0.775
same,glycan array binding signal (z-score),Gal3S6S(b1-4)GlcNAc6S,2.09
same,glycan array binding signal (z-score),Gal4S6S(b1-4)GlcNAc,1.06
"PILRa (Mus musculus), Q2YSF3",glycan array binding signal (z-score),Gal3S(b1-4)Glc,0.049
same,glycan array binding signal (z-score),Gal6S(b1-3)GlcNAc,1.62
"PILRb (Mus musculus), Q2YSF2",glycan array binding signal (z-score),[6],0.773
"Aggrecan (Rattus norvegicus), NP_071526",glycan array binding signal (z-score),Gal4S6S(b1-4)GlcNAc,-0.024
same,glycan array binding signal (z-score),Gal6S(b1-4)GlcNAc,0.061
"wLAT-1A (Homo sapiens), Q01650",glycan array binding signal (z-score),Gal6S(b1-4)GlcNAc,3.6
